Compounds with a hit are over-represented: about 2.5% of the library has one in this group of screens.
aDG glyco up – alpha-DG glycosylation activation | actives 0.22% (n = 360,000) | activation, % at 10 µM | AID 624168 | Pro5-aDG cells, alpha-DG glycosylation AlphaScreen (IIH6); 0% Pro5, 100% B10-LARGE cell signal;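 active means activation of at least 8% versus controls, or a plate z-score of at least 8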;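 further: Pro5 are CHO cells carrying HIG-tagged alpha-DG that lacks glycosylation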
HSF1 inh – HSF1 inhibition; NIH3T3-HGL HSE-luciferase, MG132-induced, luminescence 8 h; stronger effect = lower value; activity change, negative = inhibition, % at 7.5 µM (by protocol); actives 0.77% (n = 300,000); AID 2098;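 active means more than half of replicate wells show activity change below -50%, luminescence cut by over half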;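 further: luciferase reports HSF-1 transcriptional activity via heat shock element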
Dyrk1A ADPGlo – inhibitors of rat Dyrk1A kinase | inhibition, % at 12.5 µM | ADP-Glo luminescence, NFATc1 peptide | actives 0.43% (n = 310,000) | Q63470 | AID 504441; in the data active means inhibition above about 50%
HSF-1 act – increases HSF-1 driven luciferase reporter signal. NIH3T3-HGL HSF-1 luciferase reporter, MG132, 8 h; 100% = twice DMSO control signal. activation, % at 9 µM. actives 1.7% (n = 300,000);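 active means mean replicate activation of at least 50% with a set share of replicates each reaching 50%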
GC-A act – GC-A (human) enzyme activation; activation, % at 10 µM; P16066; actives 0.14% (n = 370,000); HEK293 GC-A cells, cGMP TR-FRET, EC30 ANP; 0% at EC30 ANP, 100% saturating ANP; in the data active means activation above about 40%
Target sequence (P16066 whole entry, looked up): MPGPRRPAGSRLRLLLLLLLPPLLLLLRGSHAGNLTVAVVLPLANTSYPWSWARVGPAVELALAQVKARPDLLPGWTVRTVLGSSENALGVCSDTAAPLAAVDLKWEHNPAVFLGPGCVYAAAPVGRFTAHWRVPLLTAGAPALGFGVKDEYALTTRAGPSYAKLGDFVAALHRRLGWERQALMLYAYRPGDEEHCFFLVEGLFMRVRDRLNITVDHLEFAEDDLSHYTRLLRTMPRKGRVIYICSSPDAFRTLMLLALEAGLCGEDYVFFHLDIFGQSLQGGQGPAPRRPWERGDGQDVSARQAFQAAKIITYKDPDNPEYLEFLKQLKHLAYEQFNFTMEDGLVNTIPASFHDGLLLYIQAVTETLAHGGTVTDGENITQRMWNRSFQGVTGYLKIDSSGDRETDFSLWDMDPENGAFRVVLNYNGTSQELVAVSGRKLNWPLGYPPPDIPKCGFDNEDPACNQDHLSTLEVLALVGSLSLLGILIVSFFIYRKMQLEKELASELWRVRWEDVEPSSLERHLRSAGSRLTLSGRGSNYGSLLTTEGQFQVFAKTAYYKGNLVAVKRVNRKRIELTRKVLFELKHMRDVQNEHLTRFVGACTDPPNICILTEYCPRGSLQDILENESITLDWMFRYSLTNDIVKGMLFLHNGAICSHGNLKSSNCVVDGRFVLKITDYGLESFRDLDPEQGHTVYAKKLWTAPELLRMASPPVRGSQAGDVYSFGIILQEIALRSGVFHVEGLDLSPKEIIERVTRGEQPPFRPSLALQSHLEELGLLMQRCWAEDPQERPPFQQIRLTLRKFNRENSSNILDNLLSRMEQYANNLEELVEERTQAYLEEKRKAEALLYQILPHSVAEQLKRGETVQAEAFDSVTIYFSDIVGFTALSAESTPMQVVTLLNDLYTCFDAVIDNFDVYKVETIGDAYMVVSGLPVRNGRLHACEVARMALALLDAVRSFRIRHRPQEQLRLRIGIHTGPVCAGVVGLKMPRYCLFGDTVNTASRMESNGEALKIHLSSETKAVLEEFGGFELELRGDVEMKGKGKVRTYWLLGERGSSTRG
GC-B act – GC-B (human) receptor activation; HEK293-GC-B cells, CNP EC30, cGMP TR-FRET; 0% at EC30 CNP, 100% saturating CNP; actives 0.11% (n = 370,000); activation, % at 10 µM; P20594;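 active means activation at 10 µM reaching about 35% in either raw or pattern-adjusted values, limit read from the data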
Large screens that a line does not name were inactive.

CCCN(CC(=O)Nc1ccccc1C)C(=O)c1cccc(-n2cnnn2)c1	none
COc1ccc(N=Nc2ccc(O)c3ncccc23)cc1	none
COc1cccc(CNc2ccc(S(N)(=O)=O)cc2)c1OC	HSF1 inh -57 (no result: Dyrk1A ADPGlo)
COc1ccc(OCCNc2cc(Cl)ccc2[N+](=O)[O-])cc1	none (no result: GC-A act, GC-B act)
COc1ccc(NS(=O)(=O)c2ccc3nc(COc4ccc5ccccc5c4)[nH]c3c2)cc1	HSF1 inh -81.0
COc1ccccc1C(=O)NCCC(=O)Nc1nc2ccccc2[nH]1	none
CC(=O)N(C)c1ccc(N=Nc2c(C)[nH]n(-c3ccccc3)c2=O)cc1	none (no result: Dyrk1A ADPGlo)
CCOC(=O)C1=CN(CC)CCC1=O	none (no result: HSF1 inh, HSF-1 act)
Cc1ccc(NC2=C/C(=N\S(=O)(=O)c3cccs3)c3ccccc3C2=O)c(C)c1	HSF1 inh -95.3 (no result: GC-A act, GC-B act)
CCc1ccc(NC(=O)C2C3CCC(O3)C2C(=O)O)cc1 (stereo unspecified)	HSF1 inh -70 (no result: Dyrk1A ADPGlo)
Oc1ccccc1N1CCN(c2ncnc3scc(-c4ccc(F)cc4)c23)CC1	HSF1 inh -83.2
COc1cccc(CNc2ccc3[nH]c(=O)[nH]c3c2)c1OCc1ccccc1Cl	none
CCc1ccc(/C=C/C(=O)c2ccc(N3CCOCC3)cc2)cc1	HSF-1 act 55
CCCCCOC(=O)c1[nH]c2c(c1C)C(=O)C(C(=O)OC)C(C)C2 (stereo unspecified)	HSF-1 act 76 (no result: Dyrk1A ADPGlo)
CCN(CC)c1ccc([N+](=O)[O-])cc1C(=O)N1CCOCC1	HSF-1 act 54.8
COc1ccc(OC)c(C2C(C(=O)Nc3nc4ccccc4s3)=C(C)NC3=C2C(=O)CCC3)c1 (stereo unspecified)	HSF-1 act 75
CCC(C)Sc1nc2c(cnn2-c2ccc(C)cc2)c(=O)[nH]1 (stereo unspecified)	none
Cc1sc2nc(CSc3cccc(C(F)(F)F)c3)[nH]c(=O)c2c1C	HSF-1 act 82
CSc1ccc(C2c3[nH]c4ccccc4c3CCN2C(=O)c2cc(C)n(C)n2)cc1 (stereo unspecified)	HSF-1 act 53 (no result: aDG glyco up, Dyrk1A ADPGlo, GC-A act, GC-B act)
COc1ccc(-c2nc(C3CCCCC3)no2)cc1OC	HSF-1 act 81
O=C(Nc1nc2cc3c(cc2s1)OCCO3)c1ccc([N+](=O)[O-])o1	HSF-1 act 104.1
CN(C(=O)C1CCN(S(=O)(=O)c2ccccc2[N+](=O)[O-])CC1)C1CCCCC1	none (no result: HSF1 inh, Dyrk1A ADPGlo, HSF-1 act)
COc1ccccc1C(=O)Nc1cccc(N(C)S(C)(=O)=O)c1	HSF-1 act 50
CCOC(=O)CSc1ccc2ccccc2n1	none (no result: Dyrk1A ADPGlo)
N/C(=C\C(=O)c1cc(Cl)ccc1O)C(Cl)(Cl)Cl	HSF-1 act 209
Cc1onc(-c2c(Cl)cccc2Cl)c1NC(=O)NN(C)c1ccc([N+](=O)[O-])cn1	none
CCOC(=O)CCc1ccc(NC(=O)/C=C/c2ccc([N+](=O)[O-])o2)cc1	none
COc1cc(SC)ccc1C(=O)Nc1nc2ccccc2[nH]1	HSF1 inh -92.1
Cc1cc(C)c(C)c(S(=O)(=O)N2CCN(C(=O)C3CCC3)CC2)c1C	none
COc1ccc(NC(=O)c2ccc(Br)c(S(=O)(=O)N3CCOCC3)c2)cc1	none
Cc1c(/C=N\NC(=O)c2ccc(F)cc2)cnn1C	none
COc1ccc(/C=C/C(=O)NCCCc2ccccc2)cc1	HSF-1 act 62
Cc1cc(C)c2nc(C(F)(F)F)c(C#N)c(N)c2c1	HSF1 inh -62.0
O=C(Cn1nc(-c2ccccc2Cl)ccc1=O)Nc1ccccc1-c1ccccc1	HSF-1 act 52.7 (no result: Dyrk1A ADPGlo)
CC(=O)Oc1c(/C=C(\C#N)C(N)=O)[nH]c2ccccc12	none
N#Cc1c(-c2ccc(F)cc2)noc1N	none
Cc1cc(C)nc(Sc2ccc([N+](=O)[O-])cc2[N+](=O)[O-])n1	HSF-1 act 66
CN(C)C=Nc1ncc2c3ccccc3n(Cc3ccccc3)c2c1C#N	GC-A act 46, GC-B act 35
CCOC(=O)c1ccc2nc(Nc3nc4ccc(F)cc4s3)sc2c1	HSF1 inh -80.0
CCCCN(CCCC)CP(=O)(c1ccccc1)c1ccccc1	none
Cc1ccc(S(=O)(=O)N2CCN(S(C)(=O)=O)C2)cc1	HSF1 inh -63
Cn1nc(-c2ccc(Cl)cc2)nc2c(=O)n(C)c(=O)nc1-2	HSF1 inh -95 (no result: aDG glyco up, Dyrk1A ADPGlo, GC-A act, GC-B act)
COc1cc2ccccc2cc1C(=O)OCC(=O)N(C)c1c(N)n(Cc2ccccc2)c(=O)[nH]c1=O	none
CCc1ccc(Nc2nnc(SC3CCOC3=O)s2)cc1 (stereo unspecified)	GC-A act 48
Clc1ccc(-c2nnc(-c3ccccc3Cl)o2)cc1	none
COc1ccc(-c2nc3cnccn3c2Nc2ccc3c(c2)OCO3)cc1	GC-A act 52, GC-B act 47
COc1ccc(C2CC(=O)C3=C(C2)Nc2ncnn2C3c2ccccc2)cc1 (stereo unspecified)	HSF-1 act 81
CCN(CC)Cc1c(O)ccc2c(=O)c(-c3ccc4c(c3)OCCO4)coc12	none
Cc1ccc(NC(=O)c2cc(-n3cnnc3)ccc2Cl)cc1	none
Cc1cccc(NC(=O)CSc2ccc(-c3ccc4c(c3)OCO4)nn2)c1C	none
CCOC(=O)C(=Cc1ccc(OCc2ccc([N+](=O)[O-])cc2)c(OC)c1)C(=O)OCC	HSF-1 act 77
CN(C)c1ccc(-c2nc3cnccn3c2Nc2ccc3c(c2)OCCO3)cc1	none
CN(C)CCNC(=O)c1ccc(Sc2ccc(Br)cc2)c([N+](=O)[O-])c1	aDG glyco up 3.6
Cc1ccc(NC(=S)Nc2ccc(S(=O)(=O)N3CCOCC3)cc2)cc1S(=O)(=O)N1CCOCC1	none
O=S1(=O)N=C(Nc2ccc(O)cc2)c2ccccc21	none
c1cncc(-c2nc(-c3ccc4c(c3)OCCO4)cs2)c1	HSF-1 act 64
Cc1occc1C(=O)N/N=C/C=C/c1ccccc1	none
COc1cccc(C(=O)Nc2ccc(N(C)C)cc2)c1OC	HSF-1 act 71
CC(=O)Nc1ccc(SCC(=O)Nc2ccccc2-c2ccccc2)cc1	none
Cc1ccc(-n2ncc3c(NCc4cccnc4)ncnc32)cc1C	HSF-1 act 55
N#C/C(=C\Nc1ccc(Cl)cn1)S(=O)(=O)c1ccccn1	none
COc1ccc(CC(=O)OC(C)C(=O)Nc2ccc(Cl)cn2)cc1 (stereo unspecified)	none (no result: HSF1 inh, Dyrk1A ADPGlo, HSF-1 act)
CCNC(=O)N1CCC(n2nccc2NC(=O)CCOc2ccccc2)CC1	none
O=[N+]([O-])c1ccc2sc(SCc3nc4ccccn4c3Br)nc2c1	none (no result: aDG glyco up, Dyrk1A ADPGlo, GC-A act, GC-B act)

Screening results from PubChem.
